What follows are compounds tested on PRKD1. Settings: concentration: 1 μM, replicates: in singlicate; n = 1.
With COc1ccc(-n2cnc3c(N)ncnc32)cc1 [SKF-97236] the “%Inh” value was 0%.
In the case of FC(F)(F)c1ccc(-c2ncn(CCCN3CCOCC3)c2-c2ccncc2)cc1 [SB-217780], the “%Inh” value is reported as 0%.
In the case of CCc1nc(-c2cccc(C)c2)c(-c2ccncc2)s1, the “%Inh” value is reported as 0%.
With COC(=O)c1c(-c2ccccc2)c2cc(Br)ccc2c(=O)n1Cc1ccc(NC(=O)CCC(=O)O)cc1 the “%Inh” value was 0%.
In the case of Cc1ccc(-c2ccc3c(ccc4sc5c(c43)NC[C@@H](C)N=C5N(C)C)n2)cn1, the “%Inh” value is reported as 10%.
Cc1nnc(-c2ccc(C)c(-c3ccc(C(=O)O)cc3)c2)o1 [GW608005] was tested, and the “%Inh” value was 0%.
In the case of CCCNC(=O)Nc1ccc(Oc2ncnc3ccn(C)c23)cc1, the “%Inh” value is reported as 0%.
With Nc1n[nH]c2nnc(-c3ccccc3)c(-c3ccccc3)c12 [GW554060] the “%Inh” value was 0%.
In the case of COC(=O)c1c(-c2ccccc2)c2cc(Br)ccc2c(=O)n1Cc1ccc(S(C)(=O)=O)cc1, the “%Inh” value is reported as 0%.
O=c1cc(N2CCOCC2)nc2n(Cc3ccc(F)c(Cl)c3)ccn12 [GSK2297099] was tested, and the “%Inh” value was 0%.
With COc1cc(Nc2nccc(N3CCC(NC(=O)C4COc5ccccc5O4)C3)n2)cc(OC)c1OC (stereo not drawn) [GSK1379761] the “%Inh” value was 0%.
In the case of CCCC(=O)Nc1n[nH]c2ncc(-c3cccc4ccccc34)cc12 [SB-642057], the “%Inh” value is reported as 0%.
For CCn1c(-c2nonc2N)nc2ccccc21 [SB-693162/GW549034], the “%Inh” value was 0%.
With O=C(Nc1n[nH]c2nc(-c3ccccc3)c(Br)cc12)C1CC1 [SB-708998] the “%Inh” value was 0%.
With Cn1c(=O)c(F)c(Nc2ccc(I)cc2F)c2c(=O)n(OC[C@H](O)CO)cnc21 the “%Inh” value was 0%.
With COc1cc2nccc(Nc3ccc(OCc4ccc(NC(C)=O)cc4)cc3)c2cc1OC.Cl [GW440135] the “%Inh” value was 0%.
For Cl.c1ccc(Cn2cnc3cc(Nc4ncnc5ccccc45)ccc32)cc1 [GW272142], the “%Inh” value was 0%.
With Nc1ncnc2c1ncn2-c1cccc2ccccc12 [SKF-97184] the “%Inh” value was 0%.
In the case of O=C(NCCNc1ccnc(Nc2ccc(F)cc2)n1)Nc1ccc2c(c1)OCO2 [GSK1379882], the “%Inh” value is reported as 0%.
O=C(Nc1n[nH]c2cc(-c3ccccc3F)ccc12)C1CC1 [SB-733371] was tested, and the “%Inh” value was 0%.
In the case of COc1ccc(-c2coc3ccc(-c4nnc(SCc5cccc(C#N)c5)o4)cc23)cc1, the “%Inh” value is reported as 0%.
With Cc1nc(N(C)[C@H]2CN(C(=O)CC#N)CC[C@H]2C)c2cc[nH]c2n1 the “%Inh” value was 0%.
With Cc1cccc(-c2nc(Nc3ccc4c(cnn4C)c3)c3ccccc3n2)n1 [GW876731] the “%Inh” value was 99.2%.
Cl.NS(=O)(=O)c1cccc(Nc2cc(-c3ccc(F)cc3)n[nH]2)c1 [GW824645] was tested, and the “%Inh” value was 0%.
COc1ccc(-c2cc3c(C)nc(N)nc3n([C@H]3CC[C@H](OCCO)CC3)c2=O)cn1 was tested, and the “%Inh” value was 2%.
In the case of COc1ccc(-c2cc3c(C)nc(N)nc3n([C@H]3CC[C@H](O)CC3)c2=O)cn1, the “%Inh” value is reported as 3%.
For CN(C)c1cc(-c2ccc3c(N)n[nH]c3c2)nc(N)n1 [GSK2219329], the “%Inh” value was 0%.
With O=C1NC(=O)C(c2ccccc2)=C1Nc1cccc(O)c1 [SB-390534] the “%Inh” value was 0%.
In the case of Fc1cccc(CSc2nnc(-c3ccc4c(c3)CCO4)o2)c1, the “%Inh” value is reported as 0%.
For COc1cc2ncn(-c3cc(OCCCc4ccccc4)c(C(N)=O)s3)c2cc1OC [GSK205189], the “%Inh” value was 0%.
With COc1cc(Nc2ccnc3ccc(C(F)(F)F)cc23)cc(OC)c1OC [GW577382] the “%Inh” value was 6%.
With COc1cccc(-n2cnc3c(N)ncnc32)c1 [SKF-97416] the “%Inh” value was 0%.
In the case of COc1cccc(C2=C(Nc3cccc(C(=O)O)c3)C(=O)NC2=O)c1 [SB-390770], the “%Inh” value is reported as 0%.
Nc1nc(N)c2nc(-c3ccccc3)[nH]c2n1 [SKF-12778] was tested, and the “%Inh” value was 40%.
With CCC(=O)c1c(-c2ccccc2)c2cc(Cl)ccc2c(=O)n1Cc1cc(S(C)(=O)=O)n(CC(F)F)n1 the “%Inh” value was 0%.
With CCS(=O)(=O)c1ccc(OC)c(Nc2ncc(-c3ccc(F)cc3)o2)c1.Cl [GW591947] the “%Inh” value was 0%.

Each compound was assayed on PRKD2. Settings: concentration: 1 μM, replicates: in singlicate; n = 1.
With COc1ccc(-n2cnc3c(N)ncnc32)cc1 [SKF-97236] the “%Inh” value was 1%.
FC(F)(F)c1ccc(-c2ncn(CCCN3CCOCC3)c2-c2ccncc2)cc1 [SB-217780] was tested, and the “%Inh” value was 0%.
CCc1nc(-c2cccc(C)c2)c(-c2ccncc2)s1 was tested, and the “%Inh” value was 26%.
In the case of COC(=O)c1c(-c2ccccc2)c2cc(Br)ccc2c(=O)n1Cc1ccc(NC(=O)CCC(=O)O)cc1, the “%Inh” value is reported as 0%.
In the case of Cc1ccc(-c2ccc3c(ccc4sc5c(c43)NC[C@@H](C)N=C5N(C)C)n2)cn1, the “%Inh” value is reported as 0%.
In the case of Cc1nnc(-c2ccc(C)c(-c3ccc(C(=O)O)cc3)c2)o1 [GW608005], the “%Inh” value is reported as 0%.
For CCCNC(=O)Nc1ccc(Oc2ncnc3ccn(C)c23)cc1, the “%Inh” value was 0%.
With Nc1n[nH]c2nnc(-c3ccccc3)c(-c3ccccc3)c12 [GW554060] the “%Inh” value was 0%.
For COC(=O)c1c(-c2ccccc2)c2cc(Br)ccc2c(=O)n1Cc1ccc(S(C)(=O)=O)cc1, the “%Inh” value was 0%.
With O=c1cc(N2CCOCC2)nc2n(Cc3ccc(F)c(Cl)c3)ccn12 [GSK2297099] the “%Inh” value was 0%.
With COc1cc(Nc2nccc(N3CCC(NC(=O)C4COc5ccccc5O4)C3)n2)cc(OC)c1OC (stereo not drawn) [GSK1379761] the “%Inh” value was 10%.
In the case of CCCC(=O)Nc1n[nH]c2ncc(-c3cccc4ccccc34)cc12 [SB-642057], the “%Inh” value is reported as 14%.
For CCn1c(-c2nonc2N)nc2ccccc21 [SB-693162/GW549034], the “%Inh” value was 3%.
In the case of O=C(Nc1n[nH]c2nc(-c3ccccc3)c(Br)cc12)C1CC1 [SB-708998], the “%Inh” value is reported as 0%.
For Cn1c(=O)c(F)c(Nc2ccc(I)cc2F)c2c(=O)n(OC[C@H](O)CO)cnc21, the “%Inh” value was 0%.
In the case of COc1cc2nccc(Nc3ccc(OCc4ccc(NC(C)=O)cc4)cc3)c2cc1OC.Cl [GW440135], the “%Inh” value is reported as 11%.
In the case of Cl.c1ccc(Cn2cnc3cc(Nc4ncnc5ccccc45)ccc32)cc1 [GW272142], the “%Inh” value is reported as 1%.
Nc1ncnc2c1ncn2-c1cccc2ccccc12 [SKF-97184] was tested, and the “%Inh” value was 0%.
In the case of O=C(NCCNc1ccnc(Nc2ccc(F)cc2)n1)Nc1ccc2c(c1)OCO2 [GSK1379882], the “%Inh” value is reported as 7%.
O=C(Nc1n[nH]c2cc(-c3ccccc3F)ccc12)C1CC1 [SB-733371] was tested, and the “%Inh” value was 0%.
For COc1ccc(-c2coc3ccc(-c4nnc(SCc5cccc(C#N)c5)o4)cc23)cc1, the “%Inh” value was 23%.
Cc1nc(N(C)[C@H]2CN(C(=O)CC#N)CC[C@H]2C)c2cc[nH]c2n1 was tested, and the “%Inh” value was 1%.
Cc1cccc(-c2nc(Nc3ccc4c(cnn4C)c3)c3ccccc3n2)n1 [GW876731] was tested, and the “%Inh” value was 99.6%.
Cl.NS(=O)(=O)c1cccc(Nc2cc(-c3ccc(F)cc3)n[nH]2)c1 [GW824645] was tested, and the “%Inh” value was 5%.
In the case of COc1ccc(-c2cc3c(C)nc(N)nc3n([C@H]3CC[C@H](OCCO)CC3)c2=O)cn1, the “%Inh” value is reported as 0%.
With COc1ccc(-c2cc3c(C)nc(N)nc3n([C@H]3CC[C@H](O)CC3)c2=O)cn1 the “%Inh” value was 0%.
In the case of CN(C)c1cc(-c2ccc3c(N)n[nH]c3c2)nc(N)n1 [GSK2219329], the “%Inh” value is reported as 0%.
O=C1NC(=O)C(c2ccccc2)=C1Nc1cccc(O)c1 [SB-390534] was tested, and the “%Inh” value was 3%.
Fc1cccc(CSc2nnc(-c3ccc4c(c3)CCO4)o2)c1 was tested, and the “%Inh” value was 12%.
In the case of COc1cc2ncn(-c3cc(OCCCc4ccccc4)c(C(N)=O)s3)c2cc1OC [GSK205189], the “%Inh” value is reported as 23%.
COc1cc(Nc2ccnc3ccc(C(F)(F)F)cc23)cc(OC)c1OC [GW577382] was tested, and the “%Inh” value was 6%.
COc1cccc(-n2cnc3c(N)ncnc32)c1 [SKF-97416] was tested, and the “%Inh” value was 0%.
In the case of COc1cccc(C2=C(Nc3cccc(C(=O)O)c3)C(=O)NC2=O)c1 [SB-390770], the “%Inh” value is reported as 0%.
In the case of Nc1nc(N)c2nc(-c3ccccc3)[nH]c2n1 [SKF-12778], the “%Inh” value is reported as 9%.
CCC(=O)c1c(-c2ccccc2)c2cc(Cl)ccc2c(=O)n1Cc1cc(S(C)(=O)=O)n(CC(F)F)n1 was tested, and the “%Inh” value was 0%.
In the case of CCS(=O)(=O)c1ccc(OC)c(Nc2ncc(-c3ccc(F)cc3)o2)c1.Cl [GW591947], the “%Inh” value is reported as 0%.

— article PMC5540273 (PLoS ONE, 2017)
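Also: KINOMEscan kinase panel screen.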
